For part of these data: The full data set covers some 7,900 targets. This sample favours those with a hit. For part of these data: About 0.6% of all pairs of compound and target were hits. For part of these data: Of roughly 8,800 targets only a part is listed; those with a hit were picked by preference. For part of these data: About 0.5% of all pairs of compound and target were hits.
Legend:
[1] = compound: C1=CC=C(C=C1)[C@H](COC2=CC3=C(C=C2)NC(=O)N3)NC(=O)C4=CC=CN(C4=O)CC5=CC(=C(C=C5)F)F; test: log2 fold change, soluble protein after heating vs DMSO (PISA); higher = thermal stabilisation; K562 cells, 10 uM, 30 min; active = over 0.2 and 3.5 SD of the protein, either way, in both replicates (recomputed)
Summary of the method: (§1)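 Soluble protein was quantified by TMTpro 16plex LC-MS/MS after channel sums were equalised. It was obtained as the supernatant after 21,000xg for 90 min from pooled aliquots of K562 cells (2×10^6 cells/mL, 10 μM compound, 30 min) heated for 3 min across 48°C-58°C and extracted in PBS with 0.5% NP-40 at 4°C. Thermal stability values are relative to control samples and come from duplicates. They are given as log2 fold changes.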

[2] = compound: CC1=C(SC2=C1C(=N[C@H](C3=NN=C(N32)C)CC(=O)N)C4=CC=C(C=C4)Cl)C; test: as above
Summary of the method: as §1

[3] = compound: CC1=C2C(=CC=C1)N=C(N(C2=O)C3=CC=CC=C3C)CN4C=NC5=C(N=CN=C54)N; test: as above
Summary of the method: as §1

[4] = compound: Cc1sc2c(c1C)C(c1ccc(Cl)cc1)=N[C@@H](CC(=O)OC(C)(C)C)c1nnc(C)n1-2; test: as above
Summary of the method: as §1

[5] = compound: c1ccc([C@@H]2C[C@H]2NC2CCNCC2)cc1; test: as above
Summary of the method: as §1

[6] = compound: CC1=C2C(=CC=C1)N=C(N(C2=O)C3=CC=CC=C3C)CN4C=NC5=C(N=CN=C54)N; test: log2 fold change, soluble protein after heating vs DMSO (PISA); higher = thermal stabilisation; K562 lysate, 10 uM; active = over 0.2 and 3.5 SD of the protein, either way, in both replicates (recomputed)
Summary of the method: (§2)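 Log-two fold change in thermal stability relative to solvent controls is reported from duplicates. For each sample, crude K562 extract from dounce-homogenised pellets in PBS pH 7.4 with 1 mM MgCl2, at 1 mg/mL protein, was treated with 10 μM compound for 30 min. Aliquots heated for 3 min across 48°C-58°C were pooled, brought to 0.5% NP-40 at 4°C and cleared at 21,000xg for 90 min. The supernatant was quantified by TMTpro 16plex LC-MS/MS with channel sums equalised.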

[7] = compound: Cc1sc2c(c1C)C(c1ccc(Cl)cc1)=N[C@@H](CC(=O)OC(C)(C)C)c1nnc(C)n1-2; test: as above
Summary of the method: as §2

[8] = compound: c1ccc([C@@H]2C[C@H]2NC2CCNCC2)cc1; test: as above
Summary of the method: as §2

[9] = compound: C1=CC=C(C=C1)[C@H](COC2=CC3=C(C=C2)NC(=O)N3)NC(=O)C4=CC=CN(C4=O)CC5=CC(=C(C=C5)F)F; test: as above
Summary of the method: as §2

[10] = compound: CC1=C(SC2=C1C(=N[C@H](C3=NN=C(N32)C)CC(=O)N)C4=CC=C(C=C4)Cl)C; test: as above
Summary of the method: as §2

Measured: log2 fold change

ZFAND6 (UniProt Q6FIF0)
Chain of UniProt Q6FIF0 (Q6FIF0 whole entry, looked up): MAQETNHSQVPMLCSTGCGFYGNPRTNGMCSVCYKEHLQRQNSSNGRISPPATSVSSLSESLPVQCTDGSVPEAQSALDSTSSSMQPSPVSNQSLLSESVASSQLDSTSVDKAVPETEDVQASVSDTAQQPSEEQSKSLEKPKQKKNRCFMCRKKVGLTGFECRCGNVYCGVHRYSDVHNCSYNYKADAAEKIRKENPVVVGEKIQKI
inactive: [1] 0 | [2] -0.015 | [3] 0.042 | [4] -0.143 | [5] 0.004

ALKBH1 (UniProt Q13686)
Chain of UniProt Q13686 (Q13686 whole entry, looked up): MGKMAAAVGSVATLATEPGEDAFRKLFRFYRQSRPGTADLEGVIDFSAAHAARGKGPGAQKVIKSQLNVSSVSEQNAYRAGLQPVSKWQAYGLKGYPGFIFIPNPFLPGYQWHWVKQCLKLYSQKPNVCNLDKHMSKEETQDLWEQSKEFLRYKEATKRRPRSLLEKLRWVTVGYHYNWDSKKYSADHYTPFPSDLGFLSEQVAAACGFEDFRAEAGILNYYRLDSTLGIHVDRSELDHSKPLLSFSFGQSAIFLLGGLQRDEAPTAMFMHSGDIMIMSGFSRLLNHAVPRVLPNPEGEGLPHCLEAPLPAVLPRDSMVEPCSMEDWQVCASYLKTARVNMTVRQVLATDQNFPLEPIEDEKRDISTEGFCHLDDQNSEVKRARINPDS
inactive: [6] -0.036 | [7] -0.001 | [8] 0.051

ANXA1 (UniProt P04083)
Chain of UniProt P04083 (P04083 whole entry, looked up): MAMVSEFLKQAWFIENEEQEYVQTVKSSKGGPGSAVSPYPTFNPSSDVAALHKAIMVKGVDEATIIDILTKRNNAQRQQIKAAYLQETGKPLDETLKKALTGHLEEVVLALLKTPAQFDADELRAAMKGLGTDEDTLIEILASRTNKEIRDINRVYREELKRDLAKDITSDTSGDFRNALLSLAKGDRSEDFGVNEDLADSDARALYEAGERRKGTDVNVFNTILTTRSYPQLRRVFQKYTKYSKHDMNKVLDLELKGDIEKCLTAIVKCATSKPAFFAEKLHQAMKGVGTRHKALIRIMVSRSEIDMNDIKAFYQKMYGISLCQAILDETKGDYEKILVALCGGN
inactive: [9] -0.011 | [10] 0.005 | [6] -0.01 | [7] -0.019 | [8] -0.005

ALDH3A1 (UniProt P30838)
Chain of UniProt P30838 (P30838 whole entry, looked up): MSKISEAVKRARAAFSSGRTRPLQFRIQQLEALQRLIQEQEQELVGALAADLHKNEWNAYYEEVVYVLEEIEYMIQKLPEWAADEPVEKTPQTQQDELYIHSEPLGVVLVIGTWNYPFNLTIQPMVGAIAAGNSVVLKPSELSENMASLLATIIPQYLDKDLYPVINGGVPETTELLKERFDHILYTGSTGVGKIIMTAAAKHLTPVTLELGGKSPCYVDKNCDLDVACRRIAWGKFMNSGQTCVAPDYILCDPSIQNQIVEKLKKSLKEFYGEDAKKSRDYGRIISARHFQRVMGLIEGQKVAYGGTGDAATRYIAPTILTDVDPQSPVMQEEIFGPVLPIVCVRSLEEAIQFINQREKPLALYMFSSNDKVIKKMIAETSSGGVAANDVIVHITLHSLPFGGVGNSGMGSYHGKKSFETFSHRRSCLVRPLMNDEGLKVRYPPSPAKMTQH
inactive: [7] -0.209 | [8] -0.339
